Reference: PubChem BioAssay AID504408 (Broad Institute, 2011)
In all, about 300,000 compounds went through this assay and about 5,200 (1.7%) were called active. This is one part of a sample in which actives are shown more often than they occur. Values without a mark were called inactive.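 Rule for the calls: active = mean replicate activation of at least 50% with a set share of replicates each reaching 50%; inconclusive = only one of those two conditions met; inactive = mean below 50% and too few replicates reaching it.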

experiment: HSF-1 response element luciferase induction – NIH3T3-HGL cells, MG132 stress, luminescence, single point, primary screen (AID 504408); conditions: NIH3T3-HGL HSF-1 luciferase reporter, MG132, 8 h; at 9 µM; active compounds read high; 100% = twice DMSO control signal;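 note: 0% = median of the neutral control wells and 100% = twice that signal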

SMILES	activation
COc1cc2ccccc2cc1C(=O)Nc1nc(C)c(C(C)=O)s1	23.8%
O=C(Nc1ccc(Br)cn1)c1ccc([N+](=O)[O-])o1	131% (active)
CCOc1ccc(C(=O)Nc2cc(Cl)ccc2-n2cncn2)cc1OC	-15.6%
O=C(Nc1ccc(F)cc1)c1cc2c(s1)CCCC2	91.6% (active)
Cn1nc(C(F)(F)F)cc1C(=O)O	15.5%
CCOc1cc(/C=C2\SC(N3CCCCC3)=NC2=O)ccc1O	34.2%
O=C(NC1CCCCC1)c1ccc(-c2ccc(Cl)cc2)o1	67.1% (active)
COc1ccccc1CNS(=O)(=O)c1cc2c3c(c1)CCC(=O)N3CCC2	14.6%
O=C(c1ccncc1)N1CCN(S(=O)(=O)c2cccc([N+](=O)[O-])c2)CC1	4.99%
COc1ccc(C(=O)NCC(c2ccco2)N2CCc3ccccc32)cc1OC (stereo not drawn)	2.97%
O=C(NCCNc1ccccc1[N+](=O)[O-])c1ccccc1F	55.9% (active)
Cc1ccccc1NC(=O)N1CCCC1C(=O)NCc1ccccc1 (stereo not drawn)	-14.4%
O=C(CSc1ccccn1)N1CCN(S(=O)(=O)c2ccc(Cl)cc2)CC1	9.98%
CCc1ccccc1N1C(=O)C2C3CC(=O)C(c4ccccc43)C2C1=O (stereo not drawn)	-0.868%
OC(c1nc2ccccc2[nH]1)C(O)C(O)C(O)c1nc2ccccc2[nH]1 (stereo not drawn)	1.21%
CCN(CC(=O)NCc1cccs1)C(=O)c1ccc(OC)c(S(=O)(=O)N2CCOCC2)c1	-5.75%
Cc1cc(=O)oc2cc(OC(C)C(=O)NCCc3ccc(S(N)(=O)=O)cc3)ccc12 (stereo not drawn)	12.2%
O=C1Oc2ccccc2C(=O)/C1=C/c1ccccc1O	-36.2%
CCn1c2ccc(F)cc2c2nnc(SCCN3CCOCC3)nc21	-5.84%
CC1CCC(NC(=O)CNC(=O)c2ccc3ccccc3c2)CC1 (stereo not drawn)	26.1%
CN(CC(=O)Nc1ccccc1Cl)C(=O)c1ccccc1SCC(=O)N1CCCC1	15.5%
CN(C)CCn1c2c(c(SCC(=O)Nc3ccccc3C(F)(F)F)nc1=O)CCCC2	-8.06%
CCOC(=O)CNC(=O)CSc1nnc(COc2ccc(Cl)cc2)n1CC	52.7% (active)
COc1ccccc1OCC(=O)Nc1ccccc1C(=O)NC1CC1	6.1%

SMILES	activation
COc1ccc(C(=O)Nc2sc(C)c(C)c2CN2CCOCC2)cc1	399% (active)
COc1ccc(C2=NN(C(=O)CCC(=O)O)C(c3cccs3)C2)cc1OC (stereo not drawn)	-7.93%
CCc1noc(C)c1C(=O)Nc1nc(-c2ccccc2)cs1	6.16%
O=C(CCNC(=O)c1ccc(Br)cc1)Nc1cccc(S(=O)(=O)N2CCCCC2)c1	23.3%
Cc1onc(C(=O)Nc2ccc3c(c2)OCO3)c1[N+](=O)[O-]	10.2%
Cn1cnnc1SCc1nnc(-c2ccccc2Br)o1	1.6%
Cc1ccc(CSCC(=O)N(C)CC(=O)Nc2ccc(C)cc2)cc1	-77.8%
CCCCN(C(=O)CSCC(=O)Nc1ccc(OC)cc1)c1c(N)n(CCC)c(=O)[nH]c1=O	-4.27%
CCOc1ccc(C(=O)CCC(=O)NC2=NCCS2)cc1	12.7%
O=C(NCc1cccnc1)c1cc(S(=O)(=O)N2CCOCC2)c(Cl)cc1Cl	-12.2%
Cc1ccc(N/C=C/C(=O)c2ccccc2)cc1C	77.8% (active)
Cc1cc(=O)[nH]c(SCC(=O)Nc2ccc(Br)cc2)n1	2.91%
O=C(COc1coc(CN2CCN(c3ccccc3)CC2)cc1=O)N1CCc2ccccc21	1.05%
c1ccc(-c2c[nH]c(-c3ccccc3)c2)cc1	-83.8%
O=c1oc(/C=C/c2ccccc2)nc2ccccc12	-13.5%
Cc1ccc(O)c(CNc2nc3ccccc3n2C)c1	6.25%
Cc1cc(C)cc(NC(=O)COc2coc(CN3CCN(c4ccccc4)CC3)cc2=O)c1	1.43%
CN(CC(=O)NCc1cccnc1)S(=O)(=O)c1cc(Cl)ccc1Cl	1.99%
O=C(c1ccc(F)c(S(=O)(=O)N2CCOCC2)c1)N(CCc1ccccc1)Cc1ccccc1	6.07%
Cc1ccc(C)c(OCCC(=O)OCC(=O)NC(=O)NCc2ccccc2)c1	-2.69%
Cc1nc(-c2ccc(F)cc2)c(CC(=O)Nc2cccc(S(=O)(=O)N3CCOCC3)c2)s1	4.29%
O=C1CC(c2cccc(Cl)c2)CC(O)=C1C=Nc1ccccc1 (stereo not drawn)	116% (active)
CCC(=O)Nc1ccc2c(c1)nc(CCN1CCN(c3ccccn3)CC1)n2C	27.9%
O=C(Cc1ccc(Br)cc1)NCCc1ccccc1	18.4%

SMILES	activation
O=C(OCCOCn1cc(Br)c(=O)[nH]c1=O)c1ccccc1	-0.69%
O=C(Nc1ccc2nc3n(c(=O)c2c1)CCCC3)c1ccc(Cl)nc1	3.58%
CC(Oc1ccc(Cl)cc1)C(=O)Nc1ncccn1 (stereo not drawn)	9.27%
COc1ccc(C2CC(c3cccs3)=NN2c2ccccc2)cc1 (stereo not drawn)	67.4% (active)
CC(=O)Cn1ncc(N2CCOCC2)c(Br)c1=O	-14.8%
Cc1c(C)n2c(SCC(=O)NC3CCCC3)nnc2[nH]c1=O	-15.2%
N#CCCN(C(=O)COC(=O)C1CCN(c2ccc(C(F)(F)F)cn2)CC1)c1ccc(F)cc1	9.78%
COc1ccc2c(c1)O/C(=C\c1ccccc1O)C2=O	61.8% (active)
Cc1ccc(-c2cc(=O)[nH]c(NCc3ccccc3)n2)cc1	11.6%
CC(=O)NC(Cc1c[nH]c2ccccc12)C(=O)NCCc1ccccc1 (stereo not drawn)	-11.2%
COc1cc(C(=O)N(C)Cc2cccc(OC)c2OC)ccc1OCC(=O)Nc1cccc(C(F)(F)F)c1	-3.36%
O=C(CSc1n[nH]c(-c2cccs2)n1)N1CCCCC1	-14%
O=C(NCCC1CCCCN1S(=O)(=O)c1ccc(Cl)cc1)C(=O)NCc1ccco1 (stereo not drawn)	22.8%
COc1ccc(S(=O)(=O)NCC(c2ccc(C)cc2)N2CCN(C)CC2)cc1OC (stereo not drawn)	5.43%
COc1ccc(CCNc2cc(N3CCN(C(=O)c4ccccc4OC)CC3)ccc2[N+](=O)[O-])cc1OC	22.3%
Cn1cc([N+](=O)[O-])c(C(=O)Nc2cnn(Cc3ccc(F)cc3)c2)n1	65.1% (active)
Cc1ccc(C(=O)CSc2nnc(Cn3nnc4ccccc43)n2C)cc1	43.4%
Cc1ccc2nc(NC(=O)CSc3nc(=O)n(CCCN(C)C)c4c3CCC4)sc2c1	2.36%
COc1ccc(S(=O)(=O)Nc2ccc3oc(C)c(C(C)=O)c3c2)cc1	-13%
O=C(COC(=O)CNS(=O)(=O)c1ccc(F)c(F)c1F)NC1CCCC1	-12.4%
COc1ccc(Cc2nnc(SCC(=O)Nc3ccc(C)c(Cl)c3)[nH]c2=O)cc1	-4.89%
CCOc1ccc(S(=O)(=O)NCCC(=O)N2CCCCCCC2)cc1	4.97%
CNc1nc(-c2ccccc2)cc(-c2ccccc2)n1	74.1% (active)
O=C(NNC(=O)c1cc2c(s1)CCCC2)c1ccccc1	5.42%

SMILES	activation
Cc1nc(-c2ccc(F)cc2)c(CC(=O)Nc2cc(S(=O)(=O)N3CCCCC3)ccc2C)s1	44.2%
COc1cc(/C=N/Nc2nc3ccccc3s2)ccc1O	193% (active)
CC(OC(=O)CNC(=O)c1ccco1)C(=O)Nc1ccc(Cl)cn1 (stereo not drawn)	0.765%
CCC(=O)NC(=Nc1nc2ccccc2s1)NC(=O)CC	60.3% (active)
O=C1CCCC2=C1C(c1ccccc1)n1c(s/c(=C/c3cccc(F)c3)c1=O)=N2 (stereo not drawn)	-4.55%
COc1cc2c(cc1OC)CN(C(=O)c1cc(S(=O)(=O)N3CCCCC3)ccc1Cl)CC2	31.4%
Cc1ccc(OCCNC(=O)CNC(=O)c2ccc(C)c(C)c2)cc1	16.2%
Cc1ccc(-c2csc(-c3c[nH]c4ccccc34)n2)cc1	62% (active)
Cc1ccc(-c2nc3ccccc3[nH]2)cc1N	36.7%
Cc1cc(C)n2nc(C(=O)OCC(=O)N(CCC#N)c3ccc(F)cc3)nc2n1	12.7%
CCOC(=O)C1=C(C)N=C2c3ccccc3C(=O)C2C1c1ccc(Br)cc1 (stereo not drawn)	-1.71%
CN(c1ccc(C(=O)N2CCc3ccccc3C2)cc1)S(C)(=O)=O	57.9% (active)
CC(NC(=O)c1cc(-c2ccccc2)on1)c1ccccc1 (stereo not drawn)	25.2%
CC1CCN(C(=S)c2ccc(-c3ccc(Cl)cc3Cl)o2)CC1	52% (active)
Cc1ccccc1OCC(=O)NNC(=O)c1ccc(-n2cncn2)c([N+](=O)[O-])c1	4.89%
CCc1ccc(N(CC(=O)Nc2sc3c(c2C(=O)OC)CCCC3)S(C)(=O)=O)cc1	59.7% (active)
Nc1cccc2c1C(=O)N(Cc1nnc(-c3ccccc3Br)o1)C2=O	54.8% (active)
Cc1ccc2c(NC(=O)C3CC3)cccc2n1	-0.793%
O=C1C=C(c2ccc(Cl)cc2)C(=O)N1Nc1ccccc1	82% (active)
O=C(NCCc1ccco1)C(=O)NCCC1CCCCN1S(=O)(=O)c1ccccc1 (stereo not drawn)	3.12%
CCN(CC(=O)Nc1ccc(NC(C)=O)cc1)C(=O)C1CC(=O)N(Cc2ccc(C)cc2)C1 (stereo not drawn)	3.94%
